For eight compounds, inhibition results are on record in PubChem BioAssay AID504914 (The Scripps Research Institute Molecular Screening Center, 2011).

The other results are listed elsewhere or left out. A number with no mark means an inactive call. No rule for the calls is given here.

The target of this test is 5-hydroxytryptamine receptor 5A (Homo sapiens) (UniProt P47898). The test can be described thus: HTR5A inverse agonists, counter-screen for OPRM1-OPRD1 inverse agonist project, cell-based, luminescence (AID 504914).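 Also: 0% = cells with DMSO and 100% = no-cell wells with DMSO.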 The settings on record: HTR5A-expressing cells, inverse agonism, at 9.3 µM, hits give high values.
Sequence of 5-hydroxytryptamine receptor 5A (Homo sapiens) (P47898 whole entry, looked up): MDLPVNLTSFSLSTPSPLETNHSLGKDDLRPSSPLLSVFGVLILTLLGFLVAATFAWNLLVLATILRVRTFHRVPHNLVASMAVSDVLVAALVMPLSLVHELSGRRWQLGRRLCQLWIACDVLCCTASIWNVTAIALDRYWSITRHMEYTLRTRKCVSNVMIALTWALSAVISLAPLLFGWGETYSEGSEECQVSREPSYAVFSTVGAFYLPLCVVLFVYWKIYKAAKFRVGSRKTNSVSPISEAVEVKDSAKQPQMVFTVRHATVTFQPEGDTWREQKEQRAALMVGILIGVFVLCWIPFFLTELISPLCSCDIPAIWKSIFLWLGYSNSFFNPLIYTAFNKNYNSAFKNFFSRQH
On to `Cc1cccc2c1N(CCOc1ccccc1)C(=O)C2=O`, for which the inhibition was 10.3%.

For the compound `O=C(CCl)NNc1cccc(Cl)n1`, the inhibition is 8.61%.

`O=[N+]([O-])/C=C/c1ccc2c(ccn2Cc2ccccc2)c1`: the inhibition was -16.4%.

As to `CCCCC(=O)NNC(=S)NC(=O)C(c1ccccc1)c1ccccc1`, the inhibition was -76%. In the case of `CCOc1ccc(NC(=O)c2cccc3c2C(=O)N(CC2CCCO2)C3)cc1` (stereo not drawn), the inhibition was -4.42%. As for `CCOC(=O)CN1C(=O)C(=O)c2cc(C)ccc21`, the figure is 12.5%; as for `COc1cc(NS(=O)(=O)c2ccc3ccccc3c2)c2ncccc2c1`, -111%; as for `Cc1cccc(C)c1NC(=O)C(Cl)C(=O)c1ccccc1` (stereo not drawn), -75.6%.
